Assay outcomes deposited in PubChem BioAssay by several laboratories.
A selection: hits, their analogues and other compounds. The true share with any hit is near 27%.
CYP2C9 activ = human CYP2C9 activators, primary screen, biochemical, luminescence; activation factor at 5 µM; 1.4% of 96,000 active; Cytochrome P450 2C9 (Homo sapiens), P11712; recombinant CYP2C9, luciferin-H conversion; stronger effect = higher value; factor 1 = untreated enzyme, 0 = blocked;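 active means activation factor of 2 or more for CYP2C9 at a 5 µM dose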;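 further: 0 = sulfaphenazole-blocked wells and 1 = vehicle-only wells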
sEH inhibitor = soluble epoxide hydrolase inhibitors, primary screen, biochemical, human sEH. Bifunctional epoxide hydrolase 2 (Homo sapiens), P34913. recombinant human sEH enzymatic activity assay. inhibition, % at 2 µM. 0.34% of 91,000 active. AID 707, 2007; in the data active means inhibition above about 80%
CYP2C19 inh = blockers of cytochrome P450 2C19 activity – biochemical, luminescence, ADME assay, primary screen | P33261 | CYP2C19 Supersomes, luciferin-H EGE luminescence, 30 min | 21% of 96,000 active | inhibition, % at 5 µM;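 active means CYP2C19 inhibition above a set limit at 5 µM in the primary screen, cut at about 50% in these data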;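 further: plate controls were negative control wells for no effect and 2.5 mM tranylcypromine positive control for full effect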
Target sequence (P33261 whole entry, looked up): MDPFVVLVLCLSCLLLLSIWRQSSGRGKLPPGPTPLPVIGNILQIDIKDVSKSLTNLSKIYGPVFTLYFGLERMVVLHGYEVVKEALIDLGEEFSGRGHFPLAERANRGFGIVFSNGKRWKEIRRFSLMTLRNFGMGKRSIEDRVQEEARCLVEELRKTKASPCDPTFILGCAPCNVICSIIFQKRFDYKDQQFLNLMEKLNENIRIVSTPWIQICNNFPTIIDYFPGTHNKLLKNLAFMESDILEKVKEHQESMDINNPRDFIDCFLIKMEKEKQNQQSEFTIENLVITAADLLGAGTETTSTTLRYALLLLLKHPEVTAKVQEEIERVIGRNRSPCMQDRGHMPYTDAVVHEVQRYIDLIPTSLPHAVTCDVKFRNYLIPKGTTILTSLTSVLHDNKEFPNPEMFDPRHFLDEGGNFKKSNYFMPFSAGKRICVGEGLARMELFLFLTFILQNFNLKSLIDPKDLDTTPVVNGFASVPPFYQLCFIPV
CYP2C9 inh = blockers of cytochrome P450 2C9 activity – biochemical, luminescence, ADME assay, primary screen; P11712; CYP2C9 Supersomes, luciferin-H conversion; inhibition, % at 5 µM; 20% of 96,000 active; AID 777, 2007;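 active means blocking of liver enzyme CYP2C9 beyond about 50% at 5 µM, limit read from the data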
CYP2C19 activ = human CYP2C19 activators, primary screen, biochemical, luminescence; activation factor at 5 µM; AID 1025, 2008; Cytochrome P450 2C19 (Homo sapiens), P33261; recombinant CYP2C19, luciferin-H EGE luminescence; stronger effect = higher value; 0 = fully inhibited enzyme, 1 = untreated enzyme; 96,000 tested, under 10 active;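 active means activation factor of at least 2 at 5 µM in the primary screen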;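 further: 0 = wells with 2.5 mM tranylcypromine and 1 = vehicle-only wells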
sEH activator = soluble epoxide hydrolase activators, primary screen, biochemical, human sEH | purified human sEH enzymatic activity, activator screen | 0.04% of 91,000 active | activation, % at 2 µM | Bifunctional epoxide hydrolase 2 (Homo sapiens), P34913; in the data active means activation above about 37%
Active calls of the source: *; . = not tested or not shown.

SMILES	CYP2C9 activ	sEH inhibitor	CYP2C19 inh	CYP2C9 inh	CYP2C19 activ	sEH activator
C=CCn1c(SCc2c(Cl)cccc2Cl)nnc1-c1cccnc1	0.7	0.8	53.7*	34.9	0.5	-1.7
N#Cc1c(NC(=O)CN2CCOCC2)oc(-c2ccccc2)c1-c1ccccc1	0.6	5.0	12.0	44.6	0.9	-4.9
CC(=O)c1cccc(NC(=O)C2C3C=CC(C4CC34)C2C(=O)O)c1 (stereo not given)	0.9	3.1	8.5	11.2	0.9	-3.8
CCOc1ccccc1N(CC(=O)Nc1ccccc1C(=O)NCc1ccco1)S(C)(=O)=O	0.1	4.0	85.7*	86.4*	0.1	-0.3
CCOC(=O)CSc1nc(-c2ccccc2)nc2c1oc1ccccc12	1.1	3.1	-14.9	-6.1	1.1	0.3
CCCN(CCC)C(=O)Cn1c(=O)n(CCC(=O)NCCc2ccccc2)c(=O)c2ccccc21	0.3	11.1	17.4	72.3*	0.8	-13.6
CCc1cccc(NC(=O)c2snc3c(=O)[nH]cnc23)c1	0.9	2.6	9.2	10.4	0.9	-5.7
Cc1cccc2sc(NC(=O)CNS(=O)(=O)c3ccc(Br)s3)nc12	1.4	6.6	65.4*	-42.5	0.3	-8.0
CN(C)c1ccc(NC(=O)CN2C(=O)CC(c3ccccc3)=Nc3ccccc32)cc1	0.3	16.2	6.4	72.2*	0.9	-14.9
O=C(NCc1ccccc1)c1ccc(COCC(F)(F)F)o1	0.7	0.3	85.2*	25.9	0.1	4.8
O=C(Nc1ccccc1N1CCCC1)c1cccnc1Cl	.	5.7	.	.	.	-2.9
COc1ccc(OC)c(NC(=O)c2cc(-c3ccc(C)cc3O)n[nH]2)c1	2.9*	3.7	9.6	-191.9	0.9	-0.8
CC1CC(C)CN(S(=O)(=O)c2ccc(C(=O)NCc3ccc4c(c3)OCO4)cc2)C1 (stereo not given)	0.9	13.8	-11.6	11.6	1.1	-13.1
Cc1cc(C)n(-c2nnc(C)n2/N=C/c2ccco2)n1	1.1	1.1	-1.5	-12.8	1	-2.9
CC(C)(C)n1ncc2c(=O)n(CC(=O)c3ccccc3)cnc21	.	-1.6	.	.	.	0.9
CCOc1ccccc1-c1nc(C(N)=O)c2[nH]c(=O)n(-c3cccc(C)c3)c2n1	0.4	-0.3	47.8	63.7*	0.5	4.4
N#Cc1nc(COc2ccccc2)oc1N1CCC(Cc2ccccc2)CC1	0.1	8.7	55.1*	87.4*	0.4	-7.3
Cc1ccccc1NC(=O)C(C)O/N=C/c1cccc([N+](=O)[O-])c1 (stereo not given)	0.1	-1.8	95.3*	93.3*	0	0.9
CCOC(=O)C(Sc1ncnc2c1sc1nc(N3CCOCC3)c3c(c12)CCCC3)c1ccccc1 (stereo not given)	0.6	2.6	9.9	39.1	0.9	-2.2
C=CCn1c(SCC(=O)NC2CCCCC2)nnc1C1CCCCC1	1	0.7	0.3	2.9	1	1.1
CCc1ccc(/C=N/NC(=O)c2cc(C3CC3)nc3ccccc23)s1	0.2	-3.1	25.0	81.4*	0.8	4.7
Cn1c(CSCc2ccccc2Cl)nnc1SCC(=O)Nc1nccs1	0.4	4.1	49.0	61.3*	0.5	-1.2
O=S(=O)(c1ccc(S(=O)(=O)N2CCCC2)cc1)N1CCCCCC1	0.9	.	18.9	8.4	0.8	.
CCOC(=O)c1sc(NC(=O)/C=C/c2cnn(C)c2C)c(C(=O)OCC)c1C	0.8	-7.3	6.1	24.8	0.9	8.1
CCC1(C)OCC(Cn2c3ccccc3c3ccccc32)O1 (stereo not given)	.	-2.0	.	.	.	4.6
SMILES	CYP2C9 activ	sEH inhibitor	CYP2C19 inh	CYP2C9 inh	CYP2C19 activ	sEH activator
CCOC(=O)N1CCC(NC(=O)Cn2c3c(c(-c4ccccc4Cl)cc2=O)CCC3)CC1	0.5	.	45.7	54.0*	0.5	.
C=CCSc1ncccc1C(=O)O	0.9	3.4	6.8	9.8	0.9	-0.1
CCCCOC(=O)n1c(SCC(=O)N(C)C)nc2ccccc21	0.2	-11.4	43.9	77.1*	0.6	10.5
COC(=O)CC1SC(=O)NC1=Nc1cccc(C)c1 (stereo not given)	0.9	-7.8	11.9	11.6	0.9	5.0
O=C(NCc1ccc(F)cc1)c1cc2c(s1)CCCC2	0.5	30.5	36.5	53.4*	0.6	-29.6
COc1ccccc1-c1coc2cc(O)cc(O)c2c1=O	1.8	0.9	22.4	-78.4	0.8	-2.2
O=c1c2c(-c3ccco3)csc2nc(SCc2cn3cccnc3n2)n1-c1ccccc1	0	49.7	53.4*	97.2*	0.5	-49.9
CCN(CC)C(=O)C1CCN(Cc2ccc(Br)cc2)CC1	0.9	-1.7	24.8	11.8	0.8	1.3
CCOC(=O)C1CCN(C(=O)c2ccco2)CC1	0.8	3.7	63.1*	24.4	0.4	-4.2
O=C(c1csc2c1CCCC2)N1CCN(c2cccc(C(F)(F)F)c2)CC1	1.6	-10.8	65.2*	-60.6	0.3	9.5
CSc1cccc(NC(=O)c2ccc(Cl)nc2)c1	1	11.0	17.2	-3.4	0.8	-9.3
Cc1c(C(=O)OC2CCCC2)[nH]c2c1C(=O)CC(c1ccco1)C2 (stereo not given)	0.5	.	22.3	52.5*	0.8	.
CSc1nsc(SCC(=O)NC2CCCCC2)n1	1	31.3	95.9*	1.4	0	-33.0
CCCc1cc(-c2[nH]ncc2-c2ccc3c(c2)OCCCO3)c(O)cc1O	0	20.1	100.0*	100.0*	0	-19.9
COc1cc(-c2nc3cnccn3c2Nc2ccc(C(C)C)cc2)ccc1O	0.8	1.6	10.9	19.4	0.9	0.3
O=C(NCCc1ccc(Cl)cc1)C1CCN(S(=O)(=O)c2cccc3nonc23)CC1	2.5*	15.3	26.0	-150.9	0.7	-13.0
CCc1nc(C)cc(N)c1OCc1ccccc1	1	-16.0	4.4	1.2	1	14.4
CCC(C)NC(=O)CSc1nnc(-c2cc(-c3ccc(C)cc3)nc3ccccc23)n1N (stereo not given)	0.5	5.5	14.1	46.8	0.9	-4.2
COc1ccc(-c2nc(C#N)c(N3CC(C)OC(C)C3)o2)cc1OC (stereo not given)	.	-4.2	.	.	.	2.3
CCOc1ccc(N(CC(=O)NCc2ccco2)S(C)(=O)=O)cc1	0.8	6.4	3.8	20.0	1	-6.3
Cc1cc(OCC(F)(F)C(F)(F)C(F)(F)C(F)(F)C(F)(F)C(F)F)nc(N)n1	0.4	17.1	64.0*	56.7*	0.4	-14.7
